High-throughput results (PubChem BioAssay)
POLH inh: qHTS for Inhibitors of Polymerase Eta; AID 588591, 2011; 390,000 compounds, 1.2% hits; Potency, µM (titrated, usually from 114 µM), inactives show top-dose activity change, negative = inhibition, actives largely listed as inhibitors; DNA polymerase eta (Homo sapiens), Q9Y253; recombinant Pol eta, fluorescent DNA replication assay; further: potency means the concentration at half of the fitted maximal effect; on the % scale 0 is the no-effect control and ±100 the full control effect
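Fluorescent replication assay: 50 nM final substrate added after a 15 min room-temperature compound preincubation with 10 nM enzyme. Signal taken at 0 min and again at 10 min.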
WRN helicase inh: qHTS for Inhibitors of WRN Helicase. Bifunctional 3'-5' exonuclease/ATP-dependent helicase WRN (Homo sapiens), Q14191. WRN helicase unwinding, fluorescent forked duplex, kinetic. Potency, µM (highest dose often 114 µM), for the others: top-dose activity change, negative = inhibition, most hits filed as inhibitors. 360,000 compounds, 0.46% hits; further: potency means the concentration at half of the fitted maximal effect; on the % scale 0 is the no-effect control and ±100 the full control effect; nearly all actives have a fitted effect of over 55% in size
Target sequence (Q14191 whole entry, looked up): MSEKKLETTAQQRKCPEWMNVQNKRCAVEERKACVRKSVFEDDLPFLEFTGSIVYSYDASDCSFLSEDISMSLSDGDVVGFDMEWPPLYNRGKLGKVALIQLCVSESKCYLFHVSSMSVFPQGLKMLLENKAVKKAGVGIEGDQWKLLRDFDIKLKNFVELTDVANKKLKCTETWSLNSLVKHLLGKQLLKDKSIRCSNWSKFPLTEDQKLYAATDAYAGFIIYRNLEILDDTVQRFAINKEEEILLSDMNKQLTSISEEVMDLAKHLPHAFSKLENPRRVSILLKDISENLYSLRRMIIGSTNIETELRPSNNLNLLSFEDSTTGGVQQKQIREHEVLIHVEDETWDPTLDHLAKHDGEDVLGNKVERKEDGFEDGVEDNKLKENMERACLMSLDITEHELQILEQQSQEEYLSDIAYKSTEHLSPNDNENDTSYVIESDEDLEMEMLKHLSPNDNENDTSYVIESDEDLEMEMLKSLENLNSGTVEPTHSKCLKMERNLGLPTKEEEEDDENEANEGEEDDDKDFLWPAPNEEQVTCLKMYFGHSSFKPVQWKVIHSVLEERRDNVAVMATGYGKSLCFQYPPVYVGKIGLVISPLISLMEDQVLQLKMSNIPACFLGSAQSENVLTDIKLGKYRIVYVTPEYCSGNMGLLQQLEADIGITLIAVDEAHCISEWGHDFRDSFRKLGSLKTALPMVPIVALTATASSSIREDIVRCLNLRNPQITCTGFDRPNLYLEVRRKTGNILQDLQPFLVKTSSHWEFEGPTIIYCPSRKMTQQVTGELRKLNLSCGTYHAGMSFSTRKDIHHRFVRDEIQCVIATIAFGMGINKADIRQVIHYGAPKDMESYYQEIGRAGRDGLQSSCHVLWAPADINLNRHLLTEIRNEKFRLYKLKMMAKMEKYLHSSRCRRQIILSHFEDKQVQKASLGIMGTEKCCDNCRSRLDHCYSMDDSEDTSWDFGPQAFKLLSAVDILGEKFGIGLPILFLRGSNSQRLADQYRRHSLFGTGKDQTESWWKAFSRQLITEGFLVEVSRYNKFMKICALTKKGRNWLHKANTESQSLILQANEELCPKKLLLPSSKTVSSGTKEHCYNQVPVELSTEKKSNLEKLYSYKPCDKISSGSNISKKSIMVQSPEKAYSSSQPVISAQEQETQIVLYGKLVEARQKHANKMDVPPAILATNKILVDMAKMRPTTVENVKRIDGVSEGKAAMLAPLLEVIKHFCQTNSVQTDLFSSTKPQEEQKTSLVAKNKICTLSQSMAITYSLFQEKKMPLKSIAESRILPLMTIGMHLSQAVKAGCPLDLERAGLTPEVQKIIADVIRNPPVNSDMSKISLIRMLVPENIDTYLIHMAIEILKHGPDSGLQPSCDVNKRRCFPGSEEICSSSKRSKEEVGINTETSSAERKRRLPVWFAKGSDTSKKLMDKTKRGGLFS
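WRN at 20 nM final preincubated with compound 15 min at room temperature; reaction started with 100 nM fluorophore/quencher forked duplex oligonucleotide and 2 mM ATP final. Unwinding followed kinetically by red fluorescence (ex 525, em 598 nm).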
PI5P4Ka inh: qHTS for Inhibitors of phosphatidylinositol 5-phosphate 4-kinase (PI5P4K) | Phosphatidylinositol 5-phosphate 4-kinase type-2 alpha (Homo sapiens), P48426 | PI5P4Kalpha enzyme, ADP-Glo luminescence, 60 min; stronger effect = lower value | max response, % | 330,000 compounds, 1.2% hits | AID 652105, 2013; active means max response of -50% or lower; inconclusive means between -30% and -50%; inactive means -30% or higher; further: value at the top dose of about 77 µM; on the % scale 0 is the no-effect control and ±100 the full control effect
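Enzyme plus substrate dispensed, test compounds pinned in, then ATP (5 microM final) added. After 60 min at RT, ADP-Glo reagent 1 for 45 min and reagent 2 for 30 min preceded luminescence imaging.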
POLI inh: qHTS for Inhibitors of Polymerase Iota. DNA polymerase iota (Homo sapiens), Q9UNA4. Pol iota fluorescent replication assay, 10 min. Potency, µM (highest dose often 115 µM), without a hit: at the highest dose activity, negative = inhibition, usual class: inhibitors. 390,000 compounds, 1% hits. AID 588590, 2011; further: potency means the concentration at half of the fitted maximal effect
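Pol iota at 10 nM preincubated 15 min with compounds at room temperature; reaction started with fluorescent substrate, 50 nM final. Fluorescence read kinetically at 0 and 10 min; buffer-only wells as negative control.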
POLK inh: qHTS for Inhibitors of Polymerase Kappa. purified Pol kappa, fluorescent DNA synthesis assay, 10 min. Potency, µM (top dose mostly 107 µM), without a hit: at the highest dose activity, negative = inhibition, usual class: inhibitors. 400,000 compounds, 0.53% hits. AID 588579, 2011; further: potency means the concentration at half of the fitted maximal effect; on the % scale 0 is the no-effect control and ±100 the full control effect
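Inhibition of 10 nM Pol kappa is measured by a fluorescent read-out at 0 and 10 min following addition of 50 nM substrate (final), with a 15-min room-temperature compound preincubation.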
Pol beta inh: qHTS Assay for Inhibitors of DNA Polymerase Beta; 340,000 compounds, 1.3% hits; P06746; Potency, µM (series often up to 114 µM), for the others: at the top dose activity change, negative = inhibition, usual class: inhibitors; Pol beta primer extension/strand displacement, fluorescence kinetic; further: potency means the concentration at half of the fitted maximal effect; on the % scale 0 is the no-effect control and ±100 the full control effect
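Values derive from four-parameter Hill fits of normalized kinetic data: reads at 0 and 10 min following addition of 50 nM substrate to 10 nM Pol beta preincubated 15 min with compound.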
Starred values were filed as active, the others as inactive; u = inconclusive; x = no result given; ! = repeats disagree; [ ] = another dose, or the depositor's remark. Shown are actives, neighbours in structure and some others; about 2.8% of the full set was active somewhere. Unless noted, the call rests on the fitted dose curve; in most records, active means well fitted curve in the direction sought with a large enough effect; inconclusive means small, poorly fitted or top-dose-only effect, or another doubt; inactive means no such curve, though single readings can be large; an effect the other way counts as inactive or inconclusive.

SMILES | POLH inh | WRN helicase inh | PI5P4Ka inh | POLI inh | POLK inh | Pol beta inh
CC1Oc2cc3c(-c4c(O)cc(O)c5c(O)c6c(cc45)OC(C)C(C)C6=O)c(O)cc(O)c3c(O)c2C(=O)C1C (stereo not given) | 7.1µM* | 63µM* | -109* | 4µM* | 35µM* | 35µM*
Cc1ccc2c(C)cccc2c1 | 1% | 3% | -71* | -11% | -5% | x
C[C@H](NC(=O)[C@@H](N)Cc1ccc(O)cc1)C(=O)NCC(=O)N(C)[C@@H](Cc1ccccc1)C(=O)NCCO | x | x | x | x | 3%[19.4 µM] | x
O=C(Nc1ccc(F)cc1F)c1cccn(Cc2ccccc2)c1=O | -6% | -2% | 14 | -26% | 4% | -3%
OC[C@H]1OC(O)C[C@@H](O)[C@@H]1O (stereo not given in full) | -5% | -7% | 0 | u | 0% | x
Cc1ccc(F)cc1NC(=O)c1ccc(Cn2nc(N3CCN(c4ccccc4)CC3)ccc2=O)o1 | 79µM* | x | x | u | -11% | u
COC(=O)C1=C(c2ccc3ccccc3c2)C[C@@H]2CC[C@H]1N2C(=O)NCC1CC1 | -5% | 4% | -7 | 22% | 0% | x
COc1ccc(-n2ncc(C(=O)N3CCN(c4cc(C)ccc4C)CC3)c2C2CCN(C(=O)OC(C)(C)C)CC2)cc1 | -24% | x | x | 33% | -17% | 0%
CCCCC/C=C\C/C=C\C/C=C\C/C=C\CCCC(=O)NCC(=O)O | 0.5µM* | x | x | 2.2µM* | 7.5µM*! | 1.4µM*
c1ccc2nc3ccccc3cc2c1 | x | x | x | u | -10%[60.1 µM] | x
CN(C)c1ccc(C=C2C(=O)NC(=O)NC2=O)cc1 | -3% | -28% | u | u | 4% | x
O=C1c2ccccc2C(=O)N1SC1CCCCC1 | -11% | 50µM* | 1 | u | 10% | 2%
COC1(C)CC(c2ccccc2)c2c(c3ccccc3oc2=O)O1 (stereo not given) | x | x | x | x | -2%[60.1 µM] | x
CCNc1cc(N2CCN(C)CC2)ccc1[N+](=O)[O-] | -4% | 7%[57.1 µM] | -6 | 33% | -22% | 13%
CN(C)C1C(=O)C(C(N)=O)=C(O)C2(O)C(=O)C3=C(O)c4c(O)cccc4C(C)(O)C3C(O)C12 (stereo not given) | -9% | -35% | -54* | -8% | -4% | 11µM*
COc1ccccc1N1C(=O)NC(=O)/C(=C/c2ccc3c(c2)Cc2ccccc2-3)C1=O | -20% | -20%[11.6 µM] | u | u | -3% | 1%
COc1ccc(P2(=O)Nc3ccccc3N2)cc1 | -9% | -20% | -6 | 91% | -32% | 40µM*
CCC(Oc1ccccc1OC)C(=O)Nc1ccc2c(c1)OCCO2 (stereo not given) | -14% | 2% | -2 | 40% | -1% | -10%
O=C1NC(=O)N(c2ccccc2F)C(=O)/C1=C/c1ccc(Oc2ccc([N+](=O)[O-])cn2)cc1 | -13% | -10% | -52* | -17% | -33% | -3%
C[C@@H]1CC[C@H]2[C@H](C)[C@H]3CC[C@@]4(O)[C@@H]5CC(=O)[C@H]6CC(=O)CC[C@]6(C)[C@H]5C[C@H]4[C@@H]3CN2C1 | x | x | x | x | 17%[60.1 µM] | x
Cc1nn(Cc2ccccc2)c(C)c1C=C1C(=O)NC(=S)NC1=O | -1% | u | -57* | -2% | -26% | 28%
COCCCNC(=O)c1c(NC(=O)c2ccco2)n(Cc2ccccc2)c2nc3ccccc3nc12 | u | u | 0 | 3.2µM* | -27% | 10%
Cc1cc(O)c2c(c1)C(=O)c1cc(O)cc(O)c1C2=O | u | -32% | -58* | u | u | 11µM*
CCc1ccc(N2C(=O)NC(=O)/C(=C/c3ccsc3)C2=O)cc1 | x | x | x | x | x | 14%
COC(=O)C1=C(C)NC(C)=C(C(=O)OC)C1c1ccccc1[N+](=O)[O-] | -9% | 4% | -58* | u | -17%[60.1 µM] | -6%
SMILES | POLH inh | WRN helicase inh | PI5P4Ka inh | POLI inh | POLK inh | Pol beta inh
CC1(C)[C@H](C(=O)O[C@H](C#N)c2cccc(Oc3ccccc3)c2)[C@@H]1C=C(Br)Br | x | x | x | x | 7%[60.1 µM] | x
O=c1[nH]c(=S)n(Cc2ccco2)c(O)c1C=NCc1cccs1 | 22µM* | u | -69* | 22µM* | 50µM* | 13µM*
N#CC1=C(N)Oc2n[nH]c(-c3cccs3)c2C1c1ccsc1 (stereo not given) | u | u | -56* | -5% | -16% | u
CCCNC1=C(C)C(=O)C2=C(C1=O)C(COC(N)=O)[C@]1(OC)C3NC3CN21 (stereo not given in full) | u | u | u | 7.9µM* | 45µM* | 18%
CN1C(=O)/C(=C\c2ccc(N3CCCCC3)o2)C(=O)NC1=S | -29% | -18% | -3 | u | -3% | -13%
N[C@@H](Cc1cc(Br)c(O)c(Br)c1)C(=O)O | x | x | x | x | x | 22µM*
COC[C@H]1OC(=O)c2coc3c2[C@@]1(C)C1=C(C3=O)[C@@H]2CCC(=O)[C@@]2(C)C[C@H]1OC(C)=O | -8% | u | u | 89µM* | -26% | x
CCOc1cncc(/C=C/CCNC)c1 | x | x | x | x | 17%[60.1 µM] | x
CCOC(=O)c1ccc(NC(=O)c2c(O)[nH]c(=O)[nH]c2=O)cc1 | u | -3% | -2 | 0% | 1% | 20µM*
O=C1C(=O)c2cccc3cccc1c23 | -20% | 6% | -3 | 4% | -5% | 1%
CCOC(=O)c1c(/N=C/c2c(O)n(-c3ccccc3F)c(=S)[nH]c2=O)sc2c1CCCC2 | -4% | u | u | u | -4% | 13%
